# According to PubChem BioAssay (NCATS):
# Results filed as inconclusive are left out. Values without a mark were called inactive. Calls of active or inactive are those of the source. Calls follow the shape of the dose curve; as a rule, active = well fitted inhibition curve with a large enough effect; inconclusive = small, poorly fitted or top-dose-only effect; inactive = flat fitted curve, though single readings scatter.
# Test: BET inhibitor-based combinations targeting novel dependencies in MECOM-rearranged (r) AML: AML-194 cell line (AID 2202237; also: nearly all actives have a fitted effect of over 40% in size;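 as to viability (% of control): plate controls were vehicle wells for no effect and wells without cells for full effect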)
# Details: AML-194 (MECOM-r AML) viability, CellTiter-Glo, 48 h; series mostly up to 46 µM; viability (% of control): at the top concentration
# Outline: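 Each compound was tested at eleven concentrations on cells seeded at 500/well. After two days' incubation, ATP-based luminescence reported viability; responses relative to DMSO and blank wells yielded AUC and cell-line-centred Z-AUC.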
# Potency is read from the fitted curve at half-maximal effect.
Structure (SMILES),Potency,viability (% of control)
O=C1c2ccccc2-[n+]2ccc3c([nH]c4ccccc43)c21,2.35 µM (active),–
O=C(O)CCC1CCC(c2cc(F)ccc2F)(S(=O)(=O)c2ccc(Cl)cc2)CC1 (centres undefined),–,97%
CCOCC(O)COc1ccc(NC(=O)CC[S+](C)C)cc1 (centres undefined),–,96.4%
C[C@H](NC(=O)c1sccc1OCc1ccc(Cl)cc1)c1ccccc1,–,97.3%
CC(C)C[C@@H](N)[C@H](O)C(=O)N[C@H](C(=O)N[C@H](C(=O)N[C@@H](CC(=O)O)C(=O)O)C(C)C)C(C)C,–,107%
Nc1nc2[nH]cc(CCc3ccc(C(=O)N[C@@H](CCC(=O)O)C(=O)O)cc3)c2c(=O)[nH]1,–,107%
C[C@H](NC(=O)[C@@H](O)c1cc(F)cc(F)c1)C(=O)N[C@@H]1C(=O)N(C)c2ccccc2-c2ccccc21,–,96.5%
CO[C@@H]1[C@@H](OC(N)=O)[C@@H](O)[C@H](Oc2ccc3c(O)c(NC(=O)c4ccc(O)c(CC=C(C)C)c4)c(=O)oc3c2C)OC1(C)C,–,116%
Cc1[nH]nc2ccc(-c3cncc(OC[C@@H](N)Cc4ccccc4)c3)cc12,1.18 µM (active),–
NC1=N[C@H]2[C@H](CS[C@H]2CCCCC(=O)O)N1,–,89.8% [at 15.6 µM]
Cc1ccsc1C(=CCCN1CCC[C@@H](C(=O)O)C1)c1sccc1C,–,100%
Cc1c(C)c2c(c(C)c1O)CCC(C)(COc1ccc(CC3SC(=O)NC3=O)cc1)O2 (centres undefined),–,96.2%
C[C@H](NC(=O)Cc1cc(F)cc(F)c1)C(=O)N[C@H](C(=O)OC(C)(C)C)c1ccccc1,–,100%
CC(Cc1ccc(O)c(O)c1)(NN)C(=O)O (centres undefined),–,101%
